According to PubChem BioAssay (Tox21):
Results filed as inconclusive are left out. Calls of active or inactive are those of the source. Unless noted, the call rests on the fitted dose curve; in most records, active means well fitted curve in the direction sought with a large enough effect in the repeat runs; inconclusive means weak or mixed curves; inactive means no such curve, though single readings can be large; an effect the other way counts as inactive or inconclusive.

Legend:
[1] = target: Thyrotropin receptor (Homo sapiens) (UniProt P16473); assay: qHTS assay to identify small molecule antagonists of the thyroid stimulating hormone receptor (TSHR) signaling pathway (AID 1259385; calls by dose curve; further: nearly all actives have a fitted effect of over 20% in size)
Sequence of Thyrotropin receptor (Homo sapiens) (P16473 whole entry, looked up): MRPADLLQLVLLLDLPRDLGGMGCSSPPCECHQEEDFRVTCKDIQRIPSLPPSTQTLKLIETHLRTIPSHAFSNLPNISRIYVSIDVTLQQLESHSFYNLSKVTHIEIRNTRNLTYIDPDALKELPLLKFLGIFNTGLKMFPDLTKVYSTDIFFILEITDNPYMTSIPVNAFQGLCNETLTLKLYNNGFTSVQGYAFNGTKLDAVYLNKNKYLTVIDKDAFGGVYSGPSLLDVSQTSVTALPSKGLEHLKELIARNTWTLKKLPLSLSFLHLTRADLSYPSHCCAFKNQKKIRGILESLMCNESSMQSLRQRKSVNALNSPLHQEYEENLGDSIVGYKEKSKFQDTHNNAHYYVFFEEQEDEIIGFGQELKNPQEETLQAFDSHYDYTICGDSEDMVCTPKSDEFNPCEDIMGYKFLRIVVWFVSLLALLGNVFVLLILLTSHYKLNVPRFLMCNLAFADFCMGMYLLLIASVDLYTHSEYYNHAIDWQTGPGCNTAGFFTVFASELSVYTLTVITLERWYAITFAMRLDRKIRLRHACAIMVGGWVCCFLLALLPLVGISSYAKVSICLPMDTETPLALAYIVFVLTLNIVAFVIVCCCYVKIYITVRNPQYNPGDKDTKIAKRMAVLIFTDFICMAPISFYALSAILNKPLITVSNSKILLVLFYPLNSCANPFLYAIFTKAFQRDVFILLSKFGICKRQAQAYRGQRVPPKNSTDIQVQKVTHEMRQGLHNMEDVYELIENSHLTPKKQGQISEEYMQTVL
Outline: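 Antagonist mode: compound-treated TSHR-expressing HEK293 cells were stimulated with 1.5 ng/mL TSH (final) in presence of Ro20-1724 for 30 min at RT. HTRF cAMP detection after 1 h; each compound tested at 15 concentrations, triplicate.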

[2] = target: Progesterone receptor (Homo sapiens) (UniProt P06401); assay: qHTS assay to identify small molecule agonists of the progesterone receptor (PR) signaling pathway (AID 1346784; calls by dose curve; further: nearly all actives have a fitted effect of over 30% in size; further: potency means the concentration at half of the fitted maximal effect)
Sequence of Progesterone receptor (Homo sapiens) (P06401 whole entry, looked up): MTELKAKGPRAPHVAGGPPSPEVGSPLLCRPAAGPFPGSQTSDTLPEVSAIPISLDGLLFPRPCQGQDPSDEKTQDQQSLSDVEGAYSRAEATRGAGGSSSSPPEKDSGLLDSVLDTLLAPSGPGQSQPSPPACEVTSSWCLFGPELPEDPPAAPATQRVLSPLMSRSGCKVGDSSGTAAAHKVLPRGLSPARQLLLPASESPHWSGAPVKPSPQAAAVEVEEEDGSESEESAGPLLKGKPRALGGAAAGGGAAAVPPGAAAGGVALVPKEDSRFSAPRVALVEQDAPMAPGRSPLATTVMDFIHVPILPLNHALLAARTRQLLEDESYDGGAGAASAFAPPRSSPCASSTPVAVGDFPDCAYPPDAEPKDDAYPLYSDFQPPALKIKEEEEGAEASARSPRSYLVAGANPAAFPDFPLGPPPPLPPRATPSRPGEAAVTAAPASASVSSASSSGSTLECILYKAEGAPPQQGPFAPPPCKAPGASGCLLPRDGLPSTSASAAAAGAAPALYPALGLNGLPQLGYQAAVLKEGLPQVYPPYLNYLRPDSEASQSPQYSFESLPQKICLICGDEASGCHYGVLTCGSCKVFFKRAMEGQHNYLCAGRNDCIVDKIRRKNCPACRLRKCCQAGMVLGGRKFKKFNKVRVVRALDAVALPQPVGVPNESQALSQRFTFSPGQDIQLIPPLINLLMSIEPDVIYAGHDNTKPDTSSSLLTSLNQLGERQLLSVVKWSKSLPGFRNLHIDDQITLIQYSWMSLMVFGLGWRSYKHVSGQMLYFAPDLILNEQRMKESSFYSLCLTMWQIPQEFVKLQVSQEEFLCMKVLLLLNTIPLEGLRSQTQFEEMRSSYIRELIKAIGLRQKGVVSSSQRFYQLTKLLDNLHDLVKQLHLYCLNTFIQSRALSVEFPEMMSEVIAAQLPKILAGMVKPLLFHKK
Outline: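 The screen uses PR-UAS-bla HEK 293T cells in charcoal-stripped serum (2%). Compounds are applied for 16 hr at 37C after a 6 hr pre-incubation, and reporter activity is detected with a FRET beta-lactamase substrate after 2 hr at room temperature.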

[3] = qHTS assay to identify small molecule antagonists of the TGF-beta/Smad signaling pathway - cell viability counter screen (AID 1346824); further: nearly all actives have a fitted effect of over 50% in size
Outline: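 Cytotoxicity counter-screen run in the same wells as the beta-lactamase Smad reporter read: CellTiter-Glo luminescence after 30 min at room temperature. HEK 293T SBE-bla cells had 5 hr compound exposure at 37 C with TGF-beta1 (0.25 ng/mL stock).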

[4] = qHTS assay to identify small molecule agonists of the TGF-beta/Smad signaling pathway - cell viability counter screen (AID 1346829); further: top concentration of the series differs between compounds; nearly all actives have a fitted effect of over 45% in size
Outline: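 HEK 293T SBE-bla line, 5 hr compound exposure at 37 C, multiplexed CellTiter-Glo viability read by luminescence.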

[5] = qHTS assay to identify small molecule agonists of the TGF-beta/Smad signaling pathway (AID 1346859; active means well fitted activation curve with a large enough effect in the signal ratio in the repeat runs, not every such curve was filed as active; the % refers to the signal ratio; further: series mostly up to about 77 µM)
Outline: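 Dual-wavelength fluorescence (460/530 nm emission) quantified beta-lactamase expression under the Smad binding element in HEK 293T cells following 5 hr compound treatment at 37 C.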

[6] = target: Thyrotropin-releasing hormone receptor (Homo sapiens) (UniProt P34981); assay: qHTS assay to identify small molecule antagonists of the thyrotropin-releasing hormone receptor (TRHR) signaling pathway (AID 1346877; active means well fitted inhibition curve with a large enough effect in the repeat runs, not every such curve was filed as active; further: series mostly up to about 51 µM)
Sequence of Thyrotropin-releasing hormone receptor (Homo sapiens) (P34981 whole entry, looked up): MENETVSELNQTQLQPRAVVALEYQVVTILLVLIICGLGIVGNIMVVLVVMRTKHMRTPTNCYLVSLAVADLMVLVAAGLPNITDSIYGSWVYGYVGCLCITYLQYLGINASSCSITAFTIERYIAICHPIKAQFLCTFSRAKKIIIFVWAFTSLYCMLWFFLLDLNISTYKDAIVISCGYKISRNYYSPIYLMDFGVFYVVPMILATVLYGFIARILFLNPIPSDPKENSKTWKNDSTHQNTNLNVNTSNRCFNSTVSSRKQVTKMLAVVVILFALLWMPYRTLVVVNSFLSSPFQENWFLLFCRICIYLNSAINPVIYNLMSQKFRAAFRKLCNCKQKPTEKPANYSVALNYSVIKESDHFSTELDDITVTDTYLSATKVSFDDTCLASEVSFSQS
Outline: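 Overnight-plated (18 h, 37 °C) HEK293 cells expressing TRHR were dye-loaded 2 h, treated with compound, then stimulated with TRH at 1 nM final. Fluorescence intensity was captured every second for 3 min.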

[7] = target: Thyrotropin-releasing hormone receptor (Homo sapiens) (UniProt P34981); assay: qHTS assay to identify small molecule agonists of the thyrotropin-releasing hormone receptor (TRHR) signaling pathway (AID 1346891; calls by dose curve;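 further: HEK293 cells expressing TRHR with calcium dye readout; series mostly up to about 58 µM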)
Outline: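 Kinetic fluorescence (3 min, 1 s intervals) reported intracellular calcium after compound transfer onto TRHR-Hek293 cells pre-loaded with dye for 2 h at 37 °C.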

[8] = Human pregnane X receptor (PXR) small molecule agonists, qHTS cell viability counter screen (AID 1346977); further: nearly all actives have a fitted effect of over 50% in size
Outline: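 HepG2 cells stably carrying the PXR-Luc reporter are cultured with 5% charcoal-stripped FBS and treated with compounds for 24hr. CellTiter-Fluor is added at 23hr and fluorescence is read after 1hr.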

[9] = Caspase-3/7 induction in HepG2 cells by small molecules, qHTS assay (AID 1346978); further: nearly all actives have a fitted effect of over 15% in size; further: potency means the concentration at half of the fitted maximal effect
Outline: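 Caspase-3/7 induction was measured by Caspase-Glo 3/7 luminescence (30 min, room temperature) after a 17 hr compound exposure of wild-type HepG2 cells seeded at 2,000 per well and pre-incubated 5 hr.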

[10] = Caspase-3/7 induction in CHO-K1 cells by small molecules, qHTS assay (AID 1346980); further: nearly all actives have a fitted effect of over 15% in size
Outline: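 Luminescent Caspase-Glo 3/7 read (30min, room temperature) quantified apoptosis induction. Cells were wild-type CHO-K1, treated with compound for 17hr at 37 C and 5% CO2.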

[11] = Caspase-3/7 induction in HepG2 cells by small molecules, qHTS cell viability counter screen (AID 1346981); further: nearly all actives have a fitted effect of over 30% in size; further: potency means the concentration at half of the fitted maximal effect; on activity change, negative = cytotoxicity: series mostly up to about 92 µM
Outline: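 Treatment of HepG2 cells with DMSO-delivered compounds ran 16 hr at 37 C following a 5-hr pre-incubation of 2,000 cells/well. CellTiter-Fluor fluorescence, read after 1 hr, served as the viability measure in a qHTS format.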

[12] = target: Nuclear receptor subfamily 1 group I member 2 (Homo sapiens) (UniProt O75469); assay: Human pregnane X receptor (PXR) small molecule agonists, qHTS assay (AID 1346982); further: nearly all actives have a fitted effect of over 35% in size; further: potency means the concentration at half of the fitted maximal effect
Sequence of Nuclear receptor subfamily 1 group I member 2 (Homo sapiens) (O75469 whole entry, looked up): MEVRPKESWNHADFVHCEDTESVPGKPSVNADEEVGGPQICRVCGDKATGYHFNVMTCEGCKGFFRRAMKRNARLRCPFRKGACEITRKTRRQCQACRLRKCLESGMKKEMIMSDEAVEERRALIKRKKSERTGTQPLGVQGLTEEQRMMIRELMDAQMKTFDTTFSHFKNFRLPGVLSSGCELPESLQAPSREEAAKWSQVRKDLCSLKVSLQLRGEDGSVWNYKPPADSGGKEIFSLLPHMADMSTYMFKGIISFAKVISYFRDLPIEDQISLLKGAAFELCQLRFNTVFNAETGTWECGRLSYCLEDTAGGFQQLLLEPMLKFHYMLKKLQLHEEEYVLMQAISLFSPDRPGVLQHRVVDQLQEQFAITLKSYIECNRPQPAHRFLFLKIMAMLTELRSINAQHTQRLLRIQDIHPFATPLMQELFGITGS
Outline: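 Stable HepG2 line reporting PXR-mediated CYP3A4 expression via luciferase. Treatment: 24 hr with compounds in DMSO at 37 C. Detection: ONE-Glo luminescence.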

[13] = target: Nuclear receptor subfamily 1 group I member 2 (Homo sapiens) (UniProt O75469); assay: CYP3A4 induction through human pregnane X receptor (PXR) by small molecules, qHTS assay (AID 1346984); further: nearly all actives have a fitted effect of over 40% in size
Outline: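 After 24 h at 37C with compound, DPX-2 cells (HepG2, co-transfected PXR response element and CYP3A4 promoter-luciferase) got 3uM final P450-Glo Luciferin-IPA for 3 h; One-Glo luminescence followed.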

[14] = target: Nuclear receptor subfamily 1 group I member 2 (Homo sapiens) (UniProt O75469); assay: Human pregnane X receptor (PXR) activation by small molecules, qHTS assay (AID 1346985); further: nearly all actives have a fitted effect of over 40% in size; further: potency means the concentration at half of the fitted maximal effect
Outline: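 DPX-2 cells (HepG2 co-transfected with a PXR response element and a CYP3A4-promoter luciferase construct) were seeded at 2,000 per well, rested 5 hr at 37C, then exposed to DMSO-dissolved compounds for 24 hr. Activation was read as luciferase luminescence.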

[15] = target: Progesterone receptor (Homo sapiens) (UniProt P06401); assay: qHTS assay to identify small molecule antagonists of the progesterone receptor (PR) signaling pathway (AID 1346795; active means well fitted inhibition curve with a large enough effect in the signal ratio in the repeat runs, not every such curve was filed as active; the % refers to the signal ratio; further: potency means the concentration at half of the fitted maximal effect)
Outline: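 After 6 hr plating at 37C in 2% stripped-serum medium, PR-UAS-bla HEK293T cells got compounds, then 1 nM R5020. Sixteen hours later, LiveBLAzer substrate was applied for 2 hr at room temperature and fluorescence was recorded.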

[16] = qHTS assay to identify small molecule antagonists of the progesterone receptor (PR) signaling pathway - cell viability counter screen (AID 1346798); further: series mostly up to about 92 µM; nearly all actives have a fitted effect of over 50% in size
Outline: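 Viability was determined by ATP-based luminescence (CellTiter-Glo) in PR-UAS-bla HEK293T cells cultured in 2% charcoal-stripped serum and incubated 16 hr with compounds under R5020 stimulation.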

[17] = qHTS assay to identify small molecule agonists of the progesterone receptor (PR) signaling pathway - cell viability counter screen (AID 1346799; calls by dose curve; further: nearly all actives have a fitted effect of over 45% in size)
Outline: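 Viability was scored by ATP luminescence (CellTiter-Glo, 30 min, room temperature) in the same wells used for the reporter readout, after 16 hr compound exposure of PR-UAS-bla HEK293T cells.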

[18] = Caspase-3/7 induction in CHO-K1 cells by small molecules, qHTS cell viability counter screen (AID 1346979); further: nearly all actives have a fitted effect of over 35% in size; further: potency means the concentration at half of the fitted maximal effect
Outline: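 Seeding: 1,500 CHO-K1 cells/well. Rest: 5hr, 37C. Treatment: compounds in DMSO, 16hr. Read: CellTiter-Fluor, 1hr, fluorescence.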

[19] = target: Nuclear receptor subfamily 1 group I member 2 (Rattus norvegicus) (UniProt Q9R1A7); assay: Rat pregnane X receptor (rPXR) activation by small molecules, qHTS assay (AID 1346983); conditions: rPXR luciferase reporter cells, One-Glo luminescence, 24 h; max activation: hits give high values; further: nearly all actives have a fitted effect of over 20% in size; further: potency means the concentration at half of the fitted maximal effect
Sequence of Nuclear receptor subfamily 1 group I member 2 (Rattus norvegicus) (Q9R1A7 whole entry, looked up): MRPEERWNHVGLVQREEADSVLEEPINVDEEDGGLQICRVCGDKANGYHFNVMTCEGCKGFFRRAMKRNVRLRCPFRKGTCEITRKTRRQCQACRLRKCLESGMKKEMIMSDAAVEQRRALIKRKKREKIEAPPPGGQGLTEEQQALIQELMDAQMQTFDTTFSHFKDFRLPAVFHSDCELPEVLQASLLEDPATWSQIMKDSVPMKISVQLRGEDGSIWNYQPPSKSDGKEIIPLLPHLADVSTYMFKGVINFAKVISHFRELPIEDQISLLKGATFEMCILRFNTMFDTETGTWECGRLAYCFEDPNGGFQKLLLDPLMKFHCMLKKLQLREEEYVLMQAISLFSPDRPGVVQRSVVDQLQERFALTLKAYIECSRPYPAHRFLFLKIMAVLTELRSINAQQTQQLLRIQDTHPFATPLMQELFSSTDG
Outline: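 Luminescent readout (One-Glo luciferase, 30 min room temperature) followed 24 hr compound treatment at 37 C of rPXR cells plated 2,000 per well and preincubated 5hr; qHTS format with compounds delivered in DMSO.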

[20] = qHTS assay to identify small molecule agonists of the estrogen receptor alpha (ER-alpha) signaling pathway in the presence of an antagonist - cell viability counter screen (AID 1259386);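 further: series mostly up to about 92 µM; cells exposed to compounds for 22 h at 37 °C before the viability read; nearly all actives have a fitted effect of over 30% in size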
Outline: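 The test measures whether compounds kill ER-alpha reporter cells (VM7Luc4E2) under antagonist co-treatment (ICI-182,780, 10.0nM). Fluorescence from CellTiter-Fluor is read after a 22hr exposure.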
On the % scale 0 is the no-effect control and ±100 the full control effect.

COc1ccc(/C=C/C(=O)c2ccc(OC)cc2OC)cc1
active: Potency [9] 10.6 µM | Potency [12] 29.8 µM | Potency [14] 22.4 µM
inactive: Potency [1] | Potency [2] | outcome [3] | Potency [4] | Potency [5] | outcome [6] | outcome [7] | Potency [8] | outcome [10] | Potency [11] | Potency [13]

SCCc1cnccn1
active: Potency [15] 43.3 µM
inactive: Potency [1] | Potency [2] | outcome [3] | Potency [4] | Potency [5] | outcome [6] | outcome [7] | Potency [8] | Potency [9] | outcome [10] | Potency [12]

CC(C)(O)CCc1ccccc1
inactive: Potency [1] | Potency [2] | Potency [15] | Potency [16] | Potency [17] | outcome [3] | Potency [4] | Potency [5] | Potency [8] | Potency [9] | Potency [18] | outcome [10] | Potency [11] | Potency [12]

CC(CN(CCN(CC(C)OCCO)CC(C)OCCO)CC(C)OCCO)OCCO (stereo not drawn)
inactive: Potency [1] | Potency [2] | Potency [15] | Potency [16] | Potency [17] | outcome [3] | Potency [4] | Potency [5] | outcome [6] | outcome [7] | Potency [8] | Potency [9] | Potency [18] | outcome [10] | Potency [11]
active: Potency [12] 3.31 µM

ClC1=C(Cl)C1(Cl)Cl
inactive: Potency [1] | Potency [2] | Potency [15] | Potency [16] | Potency [17] | outcome [3] | Potency [4] | Potency [5] | outcome [6] | outcome [7] | Potency [8] | Potency [9] | Potency [18] | outcome [10] | Potency [12]

O=C(O)CNC(=O)c1ccccc1I
inactive: Potency [1] | Potency [2] | Potency [15] | Potency [16] | Potency [17] | outcome [3] | Potency [4] | Potency [5] | Potency [8] | Potency [9] | Potency [18] | outcome [10] | Potency [12] | max activation [19] 0.066% | Potency [13] | Potency [14]

CC(=O)OCCC1CCCCC1
inactive: Potency [20] | Potency [2] | Potency [15] | Potency [16] | Potency [17] | outcome [3] | Potency [4] | Potency [5] | outcome [6] | outcome [7] | Potency [8] | Potency [9] | Potency [18] | outcome [10] | Potency [11] | Potency [12]

O=C(O)CN1C(=O)c2cccc3cccc(c23)C1=O
inactive: Potency [1] | Potency [16] | Potency [17] | Potency [4] | Potency [5] | outcome [6] | outcome [7] | Potency [8] | Potency [9] | outcome [10] | Potency [11] | max activation [19] -2.76%

COc1cc(NCc2ccc3nc(N)nc(N)c3c2C)cc(OC)c1OC
active: Potency [18] 26.6 µM | Potency [11] 26.6 µM
inactive: Potency [1] | Potency [2] | Potency [16] | Potency [17] | Potency [5] | outcome [6] | outcome [7] | Potency [9] | outcome [10] | Potency [12] | max activation [19] -10.1% | Potency [13] | Potency [14]

COc1ccc(C2C(=O)c3ccccc3C2=O)cc1
inactive: Potency [20] | Potency [2] | Potency [15] | Potency [16] | Potency [17] | outcome [3] | Potency [4] | Potency [5] | outcome [6] | outcome [7] | Potency [8] | Potency [9] | Potency [18] | outcome [10] | Potency [11] | Potency [12] | max activation [19] 8.42% | Potency [13]

COC(CC(C)CCCC(C)(C)O)OC (stereo not drawn)
inactive: Potency [1] | Potency [2] | Potency [15] | Potency [16] | Potency [17] | outcome [3] | Potency [4] | Potency [5] | outcome [6] | Potency [8] | Potency [9] | Potency [18] | outcome [10] | Potency [12]

COC(=O)C1=C(C)NC(C)=C(C(=O)OC(C)(C)CN(C)CCC(c2ccccc2)c2ccccc2)C1c1cccc([N+](=O)[O-])c1 (stereo not drawn)
active: Potency [15] 6.68 µM | Potency [18] 16.8 µM | Potency [19] 3.98 µM
inactive: Potency [1] | outcome [3] | Potency [4] | Potency [5] | outcome [6] | outcome [7] | Potency [9] | outcome [10]

Cc1ccccc1S(N)(=O)=O
inactive: Potency [1] | Potency [2] | Potency [15] | Potency [17] | outcome [3] | Potency [4] | Potency [5] | outcome [6] | outcome [7] | Potency [8] | Potency [9] | Potency [18] | outcome [10] | Potency [11] | Potency [12]

CC(=O)C(=O)CC(C)C
inactive: Potency [1] | Potency [2] | Potency [17] | outcome [3] | Potency [4] | Potency [5] | outcome [6] | outcome [7] | Potency [8] | Potency [9] | Potency [18] | outcome [10] | Potency [12]

O=C(O)c1cc(Cl)cc(Cl)c1O
inactive: Potency [1] | Potency [2] | Potency [15] | Potency [16] | Potency [17] | outcome [3] | Potency [4] | Potency [5] | outcome [6] | outcome [7] | Potency [9] | Potency [18] | outcome [10] | Potency [11] | Potency [12]

CCCCCCCCCCCCCOC(=O)CCSCCC(=O)OCCCCCCCCCCCCC
inactive: activity change, negative = cytotoxicity [20] -1.3% [at 19 µM] | activity change, negative = inhibition [15] 5.83% [at 18.9 µM] | activity change, negative = cytotoxicity [16] -8.45% [at 18.9 µM] | activity change, negative = cytotoxicity [17] 36.2% [at 19 µM] | viability change, negative = cytotoxic [3] 16.1% [at 15.8 µM] | activity change, negative = cytotoxicity [4] -1.41% [at 15.8 µM] | activation [5] 1.33% [at 15.8 µM] | activity, negative = inhibition [6] 4.46% [at 10.5 µM] | activation [7] 0.934% [at 11.8 µM] | activity change, negative = cytotoxicity [8] -0.253% [at 19 µM] | caspase activation [9] 0.0624% [at 19 µM] | activity change, negative = cytotoxicity [18] 0.0364% [at 19 µM] | caspase-3/7 activation [10] 0.789% [at 19 µM] | activation [12] 3.58% [at 19 µM]
active: Potency [2] 0.644 µM

CC(=O)N[C@@H](Cc1ccc(O)cc1)C(=O)O
inactive: Potency [1] | Potency [2] | Potency [15] | Potency [16] | Potency [17] | outcome [3] | Potency [4] | Potency [5] | Potency [8] | Potency [9] | Potency [18] | outcome [10] | Potency [11] | Potency [12] | max activation [19] -1.6% | Potency [13] | Potency [14]
